Screen size: about 310,000 compounds; about 14,000 (4.5%) showed an effect of 50% or more. The effect is printed as a negative number. For the sample, strong results were picked, then their nearest neighbours and some compounds at random.
molecular target: human ether-à-go-go-related gene (hERG) potassium channel (human, UniProt Q12809); assay: primary screen, population patch clamp on CHO cells stably expressing hERG; higher = less effect of the substance
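Note: peak tail current of the secondary pulse compared with the same well before compound.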

human ether-à-go-go-related gene (hERG) potassium channel, sequence (Q12809 whole entry, looked up): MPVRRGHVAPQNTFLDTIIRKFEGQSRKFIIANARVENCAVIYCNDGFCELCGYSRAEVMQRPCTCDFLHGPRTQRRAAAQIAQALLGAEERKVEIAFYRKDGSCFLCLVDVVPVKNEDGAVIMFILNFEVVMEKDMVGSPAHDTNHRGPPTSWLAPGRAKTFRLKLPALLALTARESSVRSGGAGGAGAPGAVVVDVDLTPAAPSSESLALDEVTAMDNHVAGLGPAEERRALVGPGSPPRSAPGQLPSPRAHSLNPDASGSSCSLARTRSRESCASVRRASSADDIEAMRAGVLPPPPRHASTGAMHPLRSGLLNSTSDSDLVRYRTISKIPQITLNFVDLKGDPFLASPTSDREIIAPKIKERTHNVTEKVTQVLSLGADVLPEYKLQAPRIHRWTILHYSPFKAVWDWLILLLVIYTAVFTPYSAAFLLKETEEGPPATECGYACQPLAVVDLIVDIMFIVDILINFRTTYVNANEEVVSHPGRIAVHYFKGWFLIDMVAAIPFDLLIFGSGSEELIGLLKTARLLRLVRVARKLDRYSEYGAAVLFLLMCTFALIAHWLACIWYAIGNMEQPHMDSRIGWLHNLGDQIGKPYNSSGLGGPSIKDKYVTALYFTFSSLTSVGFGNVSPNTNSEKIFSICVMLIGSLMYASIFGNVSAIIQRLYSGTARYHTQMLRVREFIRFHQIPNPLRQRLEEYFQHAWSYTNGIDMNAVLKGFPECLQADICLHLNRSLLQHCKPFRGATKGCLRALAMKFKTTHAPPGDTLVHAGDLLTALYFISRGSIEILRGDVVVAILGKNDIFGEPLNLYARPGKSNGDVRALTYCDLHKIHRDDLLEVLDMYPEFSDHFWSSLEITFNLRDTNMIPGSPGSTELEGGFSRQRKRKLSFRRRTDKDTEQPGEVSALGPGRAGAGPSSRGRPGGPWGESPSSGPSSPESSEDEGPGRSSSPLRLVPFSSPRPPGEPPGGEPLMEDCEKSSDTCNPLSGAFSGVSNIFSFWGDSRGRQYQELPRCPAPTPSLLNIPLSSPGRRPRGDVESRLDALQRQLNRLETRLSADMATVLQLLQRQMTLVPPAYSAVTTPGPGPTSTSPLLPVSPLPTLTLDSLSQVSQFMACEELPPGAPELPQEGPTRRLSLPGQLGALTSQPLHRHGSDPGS

Row | SMILES | hERG current change (%, negative = inhibition) at 10uM
1 | Cc1c(C(=O)Nc2c(C)n(C)n(-c3ccccc3)c2=O)oc2ccc(Cl)cc12 | -51.3%
2 | NC(=S)N=Nc1c(O)n(CCCl)c2ccc(Cl)cc12 | 9.1%
3 | COc1ccc(C(=O)N2CCN(CCc3ccccn3)CC2)cc1.Cl | -77.3%
4 | CCn1c(SCC(=O)Nc2c(C#N)cnn2-c2ccccc2)nnc1-c1cccs1 | -13.6%
5 | CCCNC(=O)c1ccccc1N1CCN(CCCCN2C(=O)C3CCCCN3C2=O)CC1.Cl.O (stereo not shown) | -33.5%
6 | N#CCN1CCN(CC(=O)Nc2ccc(OCc3ccccc3)cc2)CC1 | -4.27%
7 | CCn1c(C(C)NC(=O)Cc2ccccc2)nc2ccccc21 (stereo not shown) | -2.26%
8 | C=CCn1c(SCc2ccc(C#N)cc2)nnc1-c1cccc(OC)c1 | -67.4%
9 | CCN(CC)CCN(C(=O)c1ccc2c(c1)OCCO2)c1nc2cc(C)cc(C)c2s1.Cl | -69.9%
10 | CCOc1ccc(S(=O)(=O)N2CCCC(C(=O)NCc3ccco3)C2)cc1 (stereo not shown) | -4.45%
11 | CSc1nsc(SC)c1NC(=O)OCCc1ccccn1 | -6.18%
12 | Fc1ccc(-c2cc(C(F)(F)F)n3ncnc3n2)cc1 | 26.8%
13 | CCN(CC(=O)Nc1ccc(NC(C)=O)cc1)C(=O)c1cc(-c2ccccc2)nn1-c1ccccc1 | 8.43%
14 | COc1ccc(CCN2C(=O)C(C)=C(C)C2=O)cc1OC | 11.7%
15 | Cc1oc(-c2ccc(Cl)cc2)nc1CN1CCCC(C(=O)NCc2ccco2)C1 (stereo not shown) | -71.9%
16 | COC(=O)c1sc(NC(=O)COc2cccnc2[N+](=O)[O-])c(C(=O)OC)c1C | 3.81%
17 | CCOC(=O)C1(CCCc2ccccc2)CCN(C(=O)c2cncs2)CC1 | -55%
18 | C=CCn1cc(C(=O)NCc2cccnc2)c(=O)c2cc(S(=O)(=O)N(CC)CC)ccc21 | -74.4%
19 | Cc1ccc(-c2cnc(SCC(=O)N3CCCc4ccccc43)n2C)cc1 | -50.8%
20 | CC1CC(C)CN(CCOc2ccccc2-c2ccccc2)C1.O=C(O)C(=O)O (stereo not shown) | -68.5%
21 | Cl.OC(CN1CCN(Cc2ccccc2)CC1)c1ccc(F)cc1 (stereo not shown) | -67.9%
22 | Cc1ccccc1-c1nc(CN2CCC(C(=O)NC3CC3)CC2)c(C)o1 | -33%

Row | SMILES | hERG current change (%, negative = inhibition) at 10uM
23 | C/C(=N\NC(=O)CCCNc1cccc(C)c1)c1ccncc1 | 0.987%
24 | O=C(NCc1ccco1)C1CCCN(S(=O)(=O)c2ccc(Cl)cc2)C1 (stereo not shown) | -13.2%
25 | Cc1ccc(NC(=O)CSc2ccc(-c3ccco3)nn2)cc1 | -7.67%
26 | CCOC(=O)N1CCN(C(=O)CSc2nc3c([nH]c4ccccc43)c(=O)n2CCOC)CC1 | -65.1%
27 | Cc1cc(C)n2nc(SCc3ccc(F)cc3Cl)nc2n1 | -4.5%
28 | COc1cccc(C(=O)N/N=C/c2ccc(OC)c(COc3ccccc3C(N)=O)c2)c1 | -2.25%
29 | COc1ccc(CCNC(=O)c2ccccc2C(=O)NCCc2ccc(OC)c(OC)c2)cc1OC | 3.48%
30 | O=C(Nc1nnc(-c2ccc(Cl)cc2)o1)Nc1ccccc1F | 1.31%
31 | COc1ccc2nc(NC(=O)c3cc(S(=O)(=O)N4CCOCC4)ccc3C)sc2c1 | 1.72%
32 | COc1ccccc1NC(=O)COc1ccc(Br)cc1CNC1CCCC1 | -53.2%
33 | COc1cc(NC(=O)NNC(=O)c2cc3occc3n2C)cc(OC)c1OC | 26.1%
34 | Cc1ccc(C)c(OCc2cc(C(=O)NC3CCN(Cc4ccccc4)CC3)no2)c1 | -41.1%
35 | O=C1C=C(c2cccc3c2oc2ccccc23)CCC1 | -2.35%
36 | Cc1ccc(C(C)(C)NC(=O)C2CCC(=O)N(CC3CCCCC3)C2)cc1 (stereo not shown) | 3.82%
37 | CCOC(=O)C1(CCOc2ccccc2)CCN(Cc2ccc(C)s2)CC1 | -89.8%
38 | CC1CC(C)CN(CCCNC(=O)Cn2ncc3c([nH]c4ccccc43)c2=O)C1 (stereo not shown) | -18%
39 | COc1ccc(C(=O)C2CCCN(Cc3ccccn3)C2)c(OC)c1 (stereo not shown) | -55.7%
40 | Cc1ccc(S(=O)(=O)c2cc3c(=O)n4ccccc4nc3n(C)c2=N)cc1C | -2.47%
41 | Cc1ccsc1C(=O)C1CCCN(Cc2cnc(N)nc2)C1 (stereo not shown) | -4.85%
42 | Cc1ccc(S(=O)(=O)N(Cc2ccccc2)c2ccccc2C(=O)N2CCCCC2)cc1 | -28.6%
43 | N#CC1=C(N)OC(c2ccccc2)=C(C#N)C1c1ccc2c(c1)OCO2 (stereo not shown) | 14.3%
44 | CC(C)Nc1nnc(SCC(=O)Nc2ccc3c(c2)C(=O)c2ccccc2C3=O)s1 | -2.55%

Row | SMILES | hERG current change (%, negative = inhibition) at 10uM
45 | COc1ccc(OC)c(CN2CCN(Cc3cccc4ccccc34)CC2)c1.O=C(O)C(=O)O | -65.2%
46 | Cc1cc(C(=O)N2CCCC(N3CCN(c4ccc(F)cc4)CC3)C2)no1 (stereo not shown) | -37.7%
47 | COC(=O)c1[nH]c2cccc(OC)c2c1NC(=O)C(C)N1CCC(C)CC1 (stereo not shown) | -21.6%
48 | CC(C)C(=O)Nc1ccc(C(=O)NNC(=O)c2ccco2)cc1 | 7.75%
49 | COc1ccc(-c2csc3ncnc(N4CCN(S(=O)(=O)c5cccc(F)c5)CC4)c23)cc1 | -3.5%
50 | CCCNC(=O)Nc1ccccc1C(=O)Nc1ccc(OC)cc1 | 2.77%
51 | Cc1ccc(S(=O)(=O)N(C)C)cc1-n1c(SCC(=O)Nc2ccc(F)c(F)c2F)nc2ccccc2c1=O | 8.58%
52 | CC1(C)N([O-])C(c2ccccc2)=C[N+](=O)C1(C)C | 1.38%
53 | O=[N+]([O-])c1ccc(Oc2cnc3ccccc3n2)cc1 | 7.44%
54 | Nc1c(-c2cccc(Cl)c2)cnn1-c1cccc([N+](=O)[O-])c1 | -41.4%
55 | Cc1ccc(S(=O)(=O)N2CCN(Cc3ccccc3C(F)(F)F)CC2)cc1 | -5.53%
56 | O=C(CSc1ncccn1)N1CCN(Cc2ccccc2)CC1 | 9.31%
57 | COc1ccc(N2CCN(S(=O)(=O)CCNC(=O)C3CCCCC3)CC2)cc1 | 5.98%
58 | CC(C)CN1CCN(Cc2ccc(F)cc2Cl)CC1CCO (stereo not shown) | -34.4%
59 | O=C(O)CN(Cc1ccco1)S(=O)(=O)c1ccccc1 | 11.6%
60 | Cc1ccc(S(=O)(=O)N2CCCCC2C(=O)O)cc1 (stereo not shown) | 6.47%
61 | COc1ccc(-c2c[n+](CC(=O)c3ccccc3)c3n2CCCCC3)cc1.[Br-] | 11.7%
62 | COc1cc(/C=C/C(=O)O)cc(S(=O)(=O)Nc2ccc3nc(C)sc3c2)c1OC | 26.5%
63 | c1ccc(-c2ccc(SCc3cccnc3)nn2)nc1 | 8.9%
64 | CCC(Oc1ccccc1)C(=O)Nc1nnc(S(=O)(=O)N2CCCCC2)s1 (stereo not shown) | 12.8%
